# In PubChem BioAssay (NCI):
# Compounds without any hit were thinned out: in the full panel of roughly 79,000, 15% have a hit. A number with no mark means an inactive call. Active and inactive are the calls of the source. Cut-off read from the data, not from the text of the source: active = growth inhibition above about 70%; inactive = the rest.
# Experiments:
# [1] = NCI Yeast Anticancer Drug Screen. Data for the rad52 strain (AID 147);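 note: 0% = growth of vehicle-treated control cultures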; conditions: S. cerevisiae rad52 mutant growth inhibition, hits give high values
# In short: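 DNA repair-defective yeast; compound exposure; growth scored against vehicle controls.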
# [2] = NCI Yeast Anticancer Drug Screen. Data for the wt1 strain (AID 149);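 note: 0% = growth of vehicle-treated wt1 cultures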; conditions: S. cerevisiae wt1 strain (SPY 50644) growth inhibition, hits give high values
# In short: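 Growth inhibition read against vehicle controls after compound exposure of the wt1 yeast strain.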
# [3] = NCI Yeast Anticancer Drug Screen. Data for the rad50EPP+ strain (AID 151);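 note: 0% = growth of vehicle-treated control cultures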; conditions: S. cerevisiae rad50 mutant strain, hits give high values
# In short: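 rad50EPP+ yeast treated with test compounds. Readout: growth vs vehicle control.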
# [4] = NCI Yeast Anticancer Drug Screen. Data for the mgt1 strain (AID 153); conditions: S. cerevisiae mgt1 mutant growth inhibition, hits give high values
# In short: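 Growth inhibition relative to vehicle controls was scored for the mgt1 yeast strain after compound exposure.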
# [5] = NCI Yeast Anticancer Drug Screen. Data for the rad50 strain (AID 155);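 note: 0% = growth of vehicle-only cultures of the same strain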; conditions: S. cerevisiae rad50 strain growth inhibition, hits give high values
# In short: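 Readout: growth inhibition relative to vehicle-treated cultures. Compound exposure was carried out in a genetically defined yeast strain deficient in DNA damage repair.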
# [6] = NCI Yeast Anticancer Drug Screen. Data for the mec2-1 strain (AID 157); conditions: S. cerevisiae mec2-1 strain, hits give high values
# In short: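 Growth inhibition is read against vehicle-treated controls after compound exposure of the mec2-1 yeast strain, which is defective in DNA damage repair or cell cycle control.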
# [7] = NCI Yeast Anticancer Drug Screen. Data for the rad14 strain (AID 159);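 note: 0% = growth of vehicle-treated control cultures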; conditions: S. cerevisiae rad14 strain growth inhibition, hits give high values
# In short: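 Growth inhibition vs vehicle controls; genetically altered yeast strain (DNA damage repair defect) treated with test compounds.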
# [8] = NCI Yeast Anticancer Drug Screen. Data for the sgs1 mgt1 strain (AID 161);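 note: 0% = growth of cultures given vehicle only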; conditions: S. cerevisiae sgs1 mgt1 strain, hits give high values
# In short: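 Percent growth inhibition was derived by comparing compound-exposed mutant yeast with vehicle-exposed cultures. The strain carries alterations in DNA damage repair.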
# [9] = NCI Yeast Anticancer Drug Screen. Data for the CLN2oe strain (AID 163);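 note: 0% = growth of vehicle-only control cultures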; conditions: S. cerevisiae CLN2oe strain, hits give high values
# In short: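 Compound-treated yeast; growth vs vehicle ctrl = % inhibition. Genetically altered strain (cell-cycle control).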
# [10] = NCI Yeast Anticancer Drug Screen. Data for the cln2 rad14 strain (AID 165);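 note: 0% = growth equal to vehicle treated cultures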; conditions: S. cerevisiae cln2 rad14 strain, hits give high values
# In short: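 Growth inhibition, relative to vehicle-treated controls, is the read-out. The test organism is a yeast strain with defined genetic alterations, cln2 rad14.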
# [11] = NCI Yeast Anticancer Drug Screen. Data for the bub3 strain (AID 167); conditions: S. cerevisiae bub3 mutant strain, hits give high values
# In short: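 Readout: yeast growth inhibition, expressed relative to vehicle-only wells. The test organism is a mutant strain from a panel with lesions in DNA repair or checkpoint genes.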
# [12] = NCI Yeast Anticancer Drug Screen. Data for the wt2 strain (AID 169);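 note: 0% = growth of vehicle-treated yeast cultures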; conditions: S. cerevisiae wt2 strain growth inhibition, hits give high values
# In short: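 Compound exposure of yeast; growth compared with vehicle controls; inhibition reported.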
# [13] = NCI Yeast Anticancer Drug Screen. Data for the mlh1 strain (AID 171);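 note: 0% = growth of vehicle-treated control cultures of the same strain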; conditions: S. cerevisiae mlh1 strain growth inhibition, hits give high values
# In short: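 Compounds are applied to a genetically altered yeast strain, and its growth is compared with that of vehicle-treated cultures to give percent inhibition.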
# [14] = NCI Yeast Anticancer Drug Screen. Data for the sgs1 strain (AID 173);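 note: 0% = growth of vehicle-only control cultures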; conditions: S. cerevisiae sgs1 mutant, hits give high values
# In short: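 Compounds applied to genetically altered yeast; growth compared with vehicle-treated cultures to give % inhibition.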
# [15] = NCI Yeast Anticancer Drug Screen. Data for the mlh1 rad18 strain (AID 175); conditions: S. cerevisiae mlh1 rad18 strain growth inhibition, hits give high values
# In short: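 Cells of a genetically altered yeast strain, deficient in DNA damage repair, were treated with compound. Their growth was then compared with that of vehicle-treated cultures to give inhibition.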
# [16] = NCI Yeast Anticancer Drug Screen. Data for the rad18 strain (AID 177); conditions: S. cerevisiae rad18 mutant growth inhibition, hits give high values
# In short: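 Compounds are applied to a repair-deficient yeast strain, and growth is compared with that of vehicle-treated cultures to give percent inhibition.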
# [17] = at 5.0 µM (retest, dose inferred, filed as 0.5)
# [18] = at 50.0 µM (retest, dose inferred, filed as 5.0)
structure (smiles),measurement,setting,value
Cn1c(=O)c2c(nc(N)n2C2OC(CO)C(O)C2O)n(C)c1=O (stereo unspecified),growth inhibition,[1]; at 1.2 µM,-2%
same,growth inhibition,[1]; at 3.7 µM,-1%
same,growth inhibition,[1]; at 11.0 µM,-4%
same,growth inhibition,[1]; at 33.0 µM,-4%
same,growth inhibition,[1]; at 100.0 µM,0%
same,growth inhibition,[2]; at 1.2 µM,-1%
same,growth inhibition,[2]; at 3.7 µM,-1%
same,growth inhibition,[2]; at 11.0 µM,-2%
same,growth inhibition,[2]; at 33.0 µM,-2%
same,growth inhibition,[2]; at 100.0 µM,1%
same,growth inhibition,[3]; at 1.2 µM,-1%
same,growth inhibition,[3]; at 3.7 µM,1%
same,growth inhibition,[3]; at 11.0 µM,1%
same,growth inhibition,[3]; at 33.0 µM,-1%
same,growth inhibition,[3]; at 100.0 µM,2%
same,growth inhibition,[4]; at 1.2 µM,-1%
same,growth inhibition,[4]; at 3.7 µM,-2%
same,growth inhibition,[4]; at 11.0 µM,7%
same,growth inhibition,[4]; at 33.0 µM,-7%
same,growth inhibition,[4]; at 100.0 µM,0%
same,growth inhibition,[5]; at 1.2 µM,-2%
same,growth inhibition,[5]; at 3.7 µM,0%
same,growth inhibition,[5]; [17],17%
same,growth inhibition,[5]; at 11.0 µM,-11%
same,growth inhibition,[5]; at 33.0 µM,-1%
same,growth inhibition,[5]; [18],22%
same,growth inhibition,[5]; at 50.0 µM,87.4% (active)
same,growth inhibition,[5]; at 100.0 µM,1%
same,growth inhibition,[6]; at 1.2 µM,0%
same,growth inhibition,[6]; at 3.7 µM,1%
same,growth inhibition,[6]; [17],-2%
same,growth inhibition,[6]; at 11.0 µM,1%
same,growth inhibition,[6]; at 33.0 µM,-3%
same,growth inhibition,[6]; [18],-19%
same,growth inhibition,[6]; at 50.0 µM,92% (active)
same,growth inhibition,[6]; at 100.0 µM,-2%
same,growth inhibition,[7]; at 1.2 µM,-4%
same,growth inhibition,[7]; at 3.7 µM,-4%
same,growth inhibition,[7]; at 11.0 µM,-6%
same,growth inhibition,[7]; at 33.0 µM,-7%
same,growth inhibition,[7]; at 100.0 µM,0%
same,growth inhibition,[8]; [17],-17%
same,growth inhibition,[8]; [18],20%
same,growth inhibition,[8]; at 50.0 µM,85.3% (active)
same,growth inhibition,[9]; at 1.2 µM,1%
same,growth inhibition,[9]; at 3.7 µM,-3%
same,growth inhibition,[9]; at 11.0 µM,3%
same,growth inhibition,[9]; at 33.0 µM,3%
same,growth inhibition,[9]; at 100.0 µM,10%
same,growth inhibition,[10]; [17],-9%
same,growth inhibition,[10]; [18],50%
same,growth inhibition,[10]; at 50.0 µM,88.6% (active)
same,growth inhibition,[11]; at 1.2 µM,0%
same,growth inhibition,[11]; at 3.7 µM,3%
same,growth inhibition,[11]; [17],-19%
same,growth inhibition,[11]; at 11.0 µM,12%
same,growth inhibition,[11]; at 33.0 µM,15%
same,growth inhibition,[11]; [18],18%
same,growth inhibition,[11]; at 50.0 µM,89% (active)
same,growth inhibition,[11]; at 100.0 µM,15%
same,growth inhibition,[12]; at 1.2 µM,-4%
same,growth inhibition,[12]; at 3.7 µM,-4%
same,growth inhibition,[12]; at 11.0 µM,-4%
same,growth inhibition,[12]; at 33.0 µM,-2%
same,growth inhibition,[12]; at 100.0 µM,0%
same,growth inhibition,[13]; at 1.2 µM,-1%
same,growth inhibition,[13]; at 3.7 µM,-7%
same,growth inhibition,[13]; at 11.0 µM,-1%
same,growth inhibition,[13]; at 33.0 µM,3%
same,growth inhibition,[13]; at 100.0 µM,-1%
same,growth inhibition,[14]; at 1.2 µM,-1%
same,growth inhibition,[14]; at 3.7 µM,-1%
same,growth inhibition,[14]; at 11.0 µM,-1%
same,growth inhibition,[14]; at 33.0 µM,-2%
same,growth inhibition,[14]; at 100.0 µM,1%
same,growth inhibition,[15]; [17],2%
same,growth inhibition,[15]; [18],37%
same,growth inhibition,[15]; at 50.0 µM,83.8% (active)
same,growth inhibition,[16]; at 1.2 µM,-1%
same,growth inhibition,[16]; at 3.7 µM,2%
same,growth inhibition,[16]; at 11.0 µM,-1%
same,growth inhibition,[16]; at 33.0 µM,-2%
same,growth inhibition,[16]; at 100.0 µM,-2%
O=C(NCCCl)Sc1ccc(Cl)cc1,growth inhibition,[1]; at 1.2 µM,3%
same,growth inhibition,[1]; at 3.7 µM,7%
same,growth inhibition,[1]; at 11.0 µM,10%
same,growth inhibition,[1]; at 33.0 µM,55%
same,growth inhibition,[1]; at 100.0 µM,99% (active)
same,growth inhibition,[2]; at 1.2 µM,-3%
same,growth inhibition,[2]; at 3.7 µM,-3%
same,growth inhibition,[2]; at 11.0 µM,0%
same,growth inhibition,[2]; at 33.0 µM,21%
same,growth inhibition,[2]; at 100.0 µM,80% (active)
same,growth inhibition,[3]; at 1.2 µM,3%
same,growth inhibition,[3]; at 3.7 µM,7%
same,growth inhibition,[3]; at 11.0 µM,22%
same,growth inhibition,[3]; at 33.0 µM,56%
same,growth inhibition,[3]; at 100.0 µM,90% (active)
same,growth inhibition,[4]; at 1.2 µM,1%
same,growth inhibition,[4]; at 3.7 µM,-2%
same,growth inhibition,[4]; at 11.0 µM,-2%
same,growth inhibition,[4]; at 33.0 µM,30%
same,growth inhibition,[4]; at 100.0 µM,71% (active)
same,growth inhibition,[5]; at 1.2 µM,4%
same,growth inhibition,[5]; at 3.7 µM,-7%
same,growth inhibition,[5]; [17],-166%
same,growth inhibition,[5]; at 11.0 µM,7%
same,growth inhibition,[5]; at 33.0 µM,55%
same,growth inhibition,[5]; [18],85% (active)
same,growth inhibition,[5]; at 50.0 µM,95.2% (active)
same,growth inhibition,[5]; at 100.0 µM,98% (active)
same,growth inhibition,[6]; at 1.2 µM,1%
same,growth inhibition,[6]; at 3.7 µM,1%
same,growth inhibition,[6]; [17],-52%
same,growth inhibition,[6]; at 11.0 µM,-10%
same,growth inhibition,[6]; at 33.0 µM,13%
same,growth inhibition,[6]; [18],82% (active)
same,growth inhibition,[6]; at 50.0 µM,99.3% (active)
same,growth inhibition,[6]; at 100.0 µM,85% (active)
same,growth inhibition,[7]; at 1.2 µM,-1%
same,growth inhibition,[7]; at 3.7 µM,-7%
same,growth inhibition,[7]; at 11.0 µM,2%
same,growth inhibition,[7]; at 33.0 µM,33%
same,growth inhibition,[7]; at 100.0 µM,75% (active)
same,growth inhibition,[8]; [17],-65%
same,growth inhibition,[8]; [18],53%
same,growth inhibition,[8]; at 50.0 µM,84.5% (active)
same,growth inhibition,[9]; at 1.2 µM,-1%
same,growth inhibition,[9]; at 3.7 µM,-2%
same,growth inhibition,[9]; at 11.0 µM,-2%
same,growth inhibition,[9]; at 33.0 µM,9%
same,growth inhibition,[9]; at 100.0 µM,60%
same,growth inhibition,[10]; [17],-67%
same,growth inhibition,[10]; [18],8%
same,growth inhibition,[10]; at 50.0 µM,42.8%
same,growth inhibition,[11]; at 1.2 µM,2%
same,growth inhibition,[11]; at 3.7 µM,0%
same,growth inhibition,[11]; [17],-71%
same,growth inhibition,[11]; at 11.0 µM,1%
same,growth inhibition,[11]; at 33.0 µM,29%
same,growth inhibition,[11]; [18],84% (active)
same,growth inhibition,[11]; at 50.0 µM,96.2% (active)
same,growth inhibition,[11]; at 100.0 µM,91% (active)
same,growth inhibition,[12]; at 1.2 µM,1%
same,growth inhibition,[12]; at 3.7 µM,0%
same,growth inhibition,[12]; at 11.0 µM,0%
same,growth inhibition,[12]; at 33.0 µM,30%
same,growth inhibition,[12]; at 100.0 µM,92% (active)
same,growth inhibition,[13]; at 1.2 µM,-5%
same,growth inhibition,[13]; at 3.7 µM,1%
same,growth inhibition,[13]; at 11.0 µM,2%
same,growth inhibition,[13]; at 33.0 µM,19%
same,growth inhibition,[13]; at 100.0 µM,93% (active)
same,growth inhibition,[14]; at 1.2 µM,0%
same,growth inhibition,[14]; at 3.7 µM,13%
same,growth inhibition,[14]; at 11.0 µM,22%
same,growth inhibition,[14]; at 33.0 µM,60%
same,growth inhibition,[14]; at 100.0 µM,90% (active)
same,growth inhibition,[15]; [17],-141%
same,growth inhibition,[15]; [18],84% (active)
same,growth inhibition,[15]; at 50.0 µM,97.8% (active)
